Source: PubChem BioAssay AID430 (Sanford-Burnham Center for Chemical Genomics, 2006)
Hit rate of the full screen: of about 63,000 compounds, about 1,100 (1.7%) were called active. The list comes from a sample in which actives are over-represented; it also holds similar structures and randomly drawn compounds. Entries with a potency or affinity are not part of this list. A number with no mark means an inactive call. Rule as the data show it: active = cytotoxicity above about 50%; inactive = the rest.

Assay: cytotoxicity in HPDE-C7 cells, cell-based, fluorescence, HTS (AID 430);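 also: cells exposed to compound for 48 hours before viability readout; 0% = vehicle and 100% = reference cytotoxic drug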
Details: HPDE-C7 pancreatic duct cells viability, at 10 µM, stronger effect = higher value

In order of rising cytotoxicity:
1. O=C(Nc1ccc(Cc2ccncc2)cc1)C1CC1  -38.5%
2. CCOC(=O)C1=C(N)n2c(s/c(=C\c3cccnc3)c2=O)=C(C(=O)OCC)C1c1cccnc1 (stereo not given)  -31.3%
3. CN(C)/C=c1\sc2c(C#N)cc(C(=O)c3ccc(Br)cc3)n2c1=O  -29.6%
4. COc1ccccc1-c1cc(C(F)(F)F)nc(N2CCCC2)n1  -25.6%
5. CCOC(=O)CSc1nc2ccccc2c(=O)n1CCCCCC(=O)NCc1ccco1  -23.3%
6. CCCCOc1ccc(C(=O)N2CCC(C)CC2)cc1  -20.7%
7. Cc1ccc2occ(CN3CCN(c4ccccc4)CC3)c(=O)c2c1  -17%
8. COc1ccc(OCC(=O)N(C)Cc2ccccc2)cc1  -16.7%
9. COc1ccc(C(c2sc3nc(C)nn3c2O)N2CCC(O)CC2)cc1OC (stereo not given)  -15.1%
10. c1ccc2c(Cn3ccnc3)c[nH]c2c1  -14%
11. Clc1ccc(OCCn2ccnc2)c(Cl)c1  -13.9%
12. CCOC(=O)C1=C(N)n2c(s/c(=C\c3ccco3)c2=O)=C(C(=O)OC(C)C)C1c1ccco1 (stereo not given)  -11.9%
13. COc1ccc(S(=O)(=O)CCC(=O)Nc2c(C)n(C)n(-c3ccccc3)c2=O)cc1  -10.2%
14. COc1cc(CN2CCSCC2)cc(OC)c1OC  -9.5%
15. CC(C)N(Cc1ccccc1)S(=O)(=O)N(C)C  -7.9%
16. Cc1cc(S(=O)(=O)N(Cc2ccc3c(c2)OCO3)CC2CCCO2)ccc1-n1cnnn1 (stereo not given)  -7.2%
17. CCCCn1c(=O)[nH]c(=O)c2c1nc(-c1ccc(C#N)cc1)n2C1CCCC1  -7%
18. CC(=O)C1=C(C)OC(N)=C(C#N)C1c1ccncc1 (stereo not given)  -7%
19. COc1ccccc1-c1cc(C(F)(F)F)nc(N2CCOCC2)n1  -5.9%
20. CCCCOc1ccc(C(=O)NC)cc1  -5.6%
21. c1ccc(-n2nnnc2Oc2ccc(-c3nnco3)cc2)cc1  -4.8%
22. OC(Cn1ccnc1)c1ccc(Cl)cc1Cl (stereo not given)  -4.5%
23. CC1Cc2ccccc2N1C(=O)CSc1ncccc1C(=O)O (stereo not given)  -4.3%
24. O=C(COc1ccc(Cl)cc1Cl)NCCCn1ccnc1  -3.9%
25. Cc1cccc(OCCn2c(=O)n(C)c3ccccc32)c1  -3.7%
26. COC(=O)c1ccccc1Nc1ccccc1  -2.7%
27. COc1ccc(N2CCN(Cc3cc(=O)oc4ccc(Cl)cc34)CC2)cc1  -1.8%
28. O=C1[C@H]2[C@@H](C(=O)N1c1cc(Cl)cc(Cl)c1)[C@]1(C(=O)Nc3ccccc31)N1CCC[C@@H]21  -1.8%
29. CC(Oc1ccc(Cl)cc1Cl)C(=O)NCCCn1ccnc1 (stereo not given)  -1.6%
30. Clc1ccc(SCCn2ccnc2)cc1  -0.3%
31. Cc1cc(C)n(-c2nnc3n2N=C(c2ccccc2)CS3)n1  -0.3%
32. OC(Cn1cncn1)c1ccc(Cl)cc1Cl (stereo not given)  1.1%
33. O=C(CCn1c(=O)oc2ccccc21)N1CCN(c2ccccc2F)CC1  1.4%
34. COc1ccc(CCNC(=O)CN2CCN(c3cccc(Cl)c3)CC2)cc1OC  1.7%
35. COc1ccc(-c2cc(C(F)(F)F)n3ncc(C(=O)O)c3n2)cc1OC  2%
36. COc1ccccc1N1CCN(Cc2cccc(OC)c2OC)CC1  3.3%
37. COc1cccc(C(=O)Nc2cccc(-c3nnc(-c4ccccc4)o3)c2)c1  3.9%
38. CCCCCCn1c(SCC(=O)OC)nc2c1c(=O)[nH]c(=O)n2C  3.9%
39. COc1cccc(-c2nnc(NC(C)=O)o2)c1  7.6%
40. Cc1ccc(S(=O)(=O)N2CCN(C(=O)C3CCCCC3)CC2)cc1  7.7%
41. Cc1ccc2c(c1)-c1ccccc1S(=O)(=O)N2  10.1%
42. CCOC(=O)C1=C(N)n2c(s/c(=C\c3cccnc3)c2=O)=C(C(=O)OC)C1c1cccnc1 (stereo not given)  10.6%
43. O=C(CCn1c(=O)oc2ccccc21)N1CCCCCC1  10.9%
44. N#CC1=C(N)n2c(s/c(=C\c3ccco3)c2=O)=C(C#N)C1c1ccco1 (stereo not given)  12.3%
45. Nc1ccc2c(c1)-c1ccccc1S(=O)(=O)N2  14.6%
46. Cc1cccc(-c2nnc3n2N=C(c2ccccc2Br)CS3)c1  15%
47. COc1ccc(CCNc2nc(-c3sc(N)nc3C)cs2)cc1OC  16%
48. Cc1cccc(OCCCN2CCCCCC2)c1  19.3%
49. COc1cc(NC(=O)Cc2nn(C)c(=O)c3ccccc23)cc(OC)c1  19.8%
50. COc1ccccc1-c1cc(C(F)(F)F)nc(S(=O)(=O)CCCC(=O)NC(C)C)n1  28%
51. COc1ccccc1-c1cc(C(F)(F)F)nc(N2CCN(c3ccccc3)CC2)n1  29.8%
52. COc1cccc(C(=O)Nc2nnc(-c3ccc(F)cc3)o2)c1  31%
53. COc1ccc(-c2nnc(NC(=O)c3cc(Cl)ccc3Cl)o2)cc1  33.1%
54. CCn1c(SCC#N)nc2c(c1=O)C1(CCCC1)Cc1ccccc1-2  41.8%
55. CCCn1c(SCC#N)nc2c(c1=O)C1(CCCC1)Cc1ccccc1-2  47.8%

For `CCCCOc1ccc(C(=O)OC2CC(C)N(C)CC2C)cc1` (stereo not given), the cytotoxicity was 61.9% (active).
For `COc1cccc(N2CCN(Cc3coc4c(Cl)cc(Cl)cc4c3=O)CC2)c1`, the cytotoxicity was 61.8% (active).
In the case of `Cc1cc(C)n(-c2nnc3n2N=C(c2c[nH]c4ccccc24)CS3)n1`, the cytotoxicity is reported as 51.3% (active).
In the case of `N#CCSc1n[nH]c2nc3c(c(=O)n12)C1(CCCC1)Cc1ccccc1-3`, the cytotoxicity is reported as 54.9% (active).
For `COc1ccccc1-c1cc(C(F)(F)F)nc(S(=O)(=O)CCCC(=O)N2CCCCC2C)n1` (stereo not given), the cytotoxicity was 88.8% (active).
For `COc1cccc(C(=O)Nc2nnc(-c3ccc(Cl)cc3)o2)c1`, the cytotoxicity was 85.7% (active).
With `COc1cccc(-c2nnc(NC(=O)c3cccc(F)c3)o2)c1` the cytotoxicity was 61.8% (active).
In the case of `CCOC(=O)C1=C(N)n2c(s/c(=C/c3ccco3)c2=O)=C(C(=O)OC)C1c1ccco1` (stereo not given), the cytotoxicity is reported as 75.9% (active).
For `O=C(CCn1c(=O)oc2ccccc21)N1CCN(c2ccccc2Cl)CC1`, the cytotoxicity was 56.7% (active).
With `O=S1(=O)Nc2c(ccc3cccnc23)-c2ccccc21` the cytotoxicity was 90.9% (active).
